PubChem BioAssay (NCI)
The panel holds about 79,000 compounds, 15% with a hit somewhere; the sample as a whole holds those more often. Calls of active or inactive are those of the source. No stated cut-off is given here; in the data, active means growth inhibition above about 70%; inactive means the rest.

Experiment: NCI Yeast Anticancer Drug Screen. Data for the cln2 rad14 strain (AID 165);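 further: 0% = growth equal to vehicle treated cultures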
Conditions: S. cerevisiae cln2 rad14 strain, at 50.0 µM (retest, dose inferred, filed as 5.0), hits give high values
Procedure, shortened: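 Yeast strain cln2 rad14, bearing defects in cell cycle control and DNA repair, serves as the test system; values reflect growth inhibition compared with vehicle.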

| SMILES | growth inhibition |
| --- | --- |
| Cc1ccc(/C=C2\CCCC(CN3CCCCC3)C2=O)cc1 (stereo not given) | 98% (active) |
| Oc1ccc(CCCCCc2ccc(O)cc2)cc1 | 99% (active) |
| COC(=O)c1ccccc1CC(Cc1ccc2c(c1)CCC2)C(=O)OC (stereo not given) | -2% (inactive) |
| CN=C1NS(=O)(=O)c2ccccc21 | 2% (inactive) |
| CCCCC/C(=C/C=C/c1ccc(Cl)cc1)CN(C)C | 97% (active) |
| O=S(=O)(O)c1ccc2c(c1)C1C(C3C2C2(Cl)C(Cl)=C(Cl)C3(Cl)C2(Cl)Cl)C2(Cl)C(Cl)=C(Cl)C1(Cl)C2(Cl)Cl (stereo not given) | 89% (active) |
| Cc1ccc(S(=O)(=O)N/N=C/c2oc(-c3cccc([N+](=O)[O-])c3)c(-c3cccc([N+](=O)[O-])c3)c2[N+](=O)[O-])cc1 | 27% (inactive) |
| CCN(CC)C(C)(C)C(=O)/C=C/c1ccc(Cl)cc1 | 26% (inactive) |
| Fc1ccc(NC(=S)SCc2ccc(Cl)c(Cl)c2)c(F)c1 | 97% (active) |
| CC[C@@]1(OP(=O)(O)O)C(=O)OCc2c1cc1n(c2=O)Cc2cc3ccccc3nc2-1 | -58% (inactive) |
| CC(C)C1=CC2=CCC3C(C)(C(=O)O)CCCC3(C)C2CC1 (stereo not given) (tested in a mixture with another compound) | 85% (active) |
| C=CCSc1nc2ccccc2c(=O)n1Cc1ccco1 | 26% (inactive) |
| COC(=O)c1c(C)cccc1C1CN=NC12Cc1ccc(C)c(C)c1C2=O (stereo not given) | 44% (inactive) |
| CC(=O)N=C1N(/C=C2\C(=O)Oc3ccccc3C2=O)C(=O)/C(=C/c2cccc(Cl)c2Cl)N1C | 25% (inactive) |
| O=C1NC(CSSCC2NC(=O)N(c3ccccc3)C2=O)C(=O)N1c1ccccc1 (stereo not given) | 90% (active) |
